{"source": "PubChem BioAssay (NCI)", "experiment": "NCI Yeast Anticancer Drug Screen. Data for the sgs1 mgt1 strain (AID 161);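 also: 0% = growth of cultures given vehicle only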", "details": "S. cerevisiae sgs1 mgt1 strain, hits give high values", "description": "Growth inhibition of yeast strains with defined genetic alterations is measured as a screen for potential anti-cancer activity. Selected strains with alterations in DNA damage repair or cell cycle control were exposed to compounds and growth inhibition was measured relative to vehicle treated controls. The strain used in this assay is sgs1 mgt1", "key": {"[1]": {"details": "at 5.0 µM (retest, dose inferred, filed as 0.5)"}, "[2]": {"details": "at 50.0 µM (retest, dose inferred, filed as 5.0)"}}, "note": "Compounds without any hit were thinned out: in the full panel of roughly 79,000, 15% have a hit. Unmarked numbers belong to inactive results. Calls of active or inactive are those of the source. Rule as the data show it: active = growth inhibition above about 70%; inactive = the rest."}
{"smiles": "C[C@H](CCC1=NC(C)(C)CO1)C1CCC2[C@@H]3C(O)C[C@@H]4CC(O)CC[C@]4(C)C3CC[C@@]21C", "note": "(some centres not stated)", "values": [{"measurement": "growth inhibition", "setting": "[1]", "value": 3, "unit": "%"}, {"measurement": "growth inhibition", "setting": "[2]", "value": "98% (active)"}, {"measurement": "growth inhibition", "setting": "at 50.0 µM", "value": "99.7% (active)"}]}
{"smiles": "CCOP(=O)(OCC)/C(C#N)=C/c1ccc(-c2ccc(F)cc2F)o1", "values": [{"measurement": "growth inhibition", "setting": "[1]", "value": 35, "unit": "%"}, {"measurement": "growth inhibition", "setting": "[2]", "value": "99% (active)"}, {"measurement": "growth inhibition", "setting": "at 50.0 µM", "value": 63.1, "unit": "%"}]}
{"smiles": "Cc1cc(Cl)ccc1NC(=O)/C(Cl)=C(/Cl)C(=O)O", "values": [{"measurement": "growth inhibition", "setting": "[1]", "value": 0, "unit": "%"}, {"measurement": "growth inhibition", "setting": "[2]", "value": 37, "unit": "%"}, {"measurement": "growth inhibition", "setting": "at 50.0 µM", "value": "99.7% (active)"}]}
{"smiles": "Cc1cc(OCc2nc(N)nc(N)c2-c2ccc(Cl)c(Cl)c2)ccc1[N+](=O)[O-]", "values": [{"measurement": "growth inhibition", "setting": "[1]", "value": 54, "unit": "%"}, {"measurement": "growth inhibition", "setting": "[2]", "value": "75% (active)"}, {"measurement": "growth inhibition", "setting": "at 50.0 µM", "value": "98.7% (active)"}]}
{"smiles": "CNC(=O)OCc1c2ccncc2c(C)c2c1[nH]c1ccccc12", "values": [{"measurement": "growth inhibition", "setting": "[1]", "value": 40, "unit": "%"}, {"measurement": "growth inhibition", "setting": "[2]", "value": 13, "unit": "%"}, {"measurement": "growth inhibition", "setting": "at 50.0 µM", "value": 51.5, "unit": "%"}]}
{"smiles": "Cc1ccccc1NC(=O)c1c(C)oc2c1C(=O)c1ccccc1C2=O", "values": [{"measurement": "growth inhibition", "setting": "[1]", "value": -10, "unit": "%"}, {"measurement": "growth inhibition", "setting": "[2]", "value": 3, "unit": "%"}, {"measurement": "growth inhibition", "setting": "at 50.0 µM", "value": "71% (active)"}]}
{"smiles": "CCOC(=O)/C(=C\\c1cccc(C)c1)C(C)=O", "values": [{"measurement": "growth inhibition", "setting": "[1]", "value": 19, "unit": "%"}, {"measurement": "growth inhibition", "setting": "[2]", "value": "94% (active)"}, {"measurement": "growth inhibition", "setting": "at 50.0 µM", "value": "92.5% (active)"}]}
{"smiles": "CC(C)(CN1CCCCC1)C(=O)/C=C/c1c(Cl)cccc1Cl", "values": [{"measurement": "growth inhibition", "setting": "[1]", "value": 21, "unit": "%"}, {"measurement": "growth inhibition", "setting": "[2]", "value": "98% (active)"}, {"measurement": "growth inhibition", "setting": "at 50.0 µM", "value": "86.9% (active)"}]}
{"smiles": "CCN(CC)CC(=O)c1ccc2cc(Cl)c3ccccc3c2c1", "values": [{"measurement": "growth inhibition", "setting": "[1]", "value": 42, "unit": "%"}, {"measurement": "growth inhibition", "setting": "[2]", "value": "99% (active)"}, {"measurement": "growth inhibition", "setting": "at 50.0 µM", "value": "99.2% (active)"}]}
{"smiles": "O=[N+]([O-])c1ccc2[nH]c3c(-c4ccccc4)nccc3c2c1", "values": [{"measurement": "growth inhibition", "setting": "[1]", "value": 10, "unit": "%"}, {"measurement": "growth inhibition", "setting": "[2]", "value": "98% (active)"}, {"measurement": "growth inhibition", "setting": "at 50.0 µM", "value": "93% (active)"}]}
{"smiles": "CCOP(=O)(OCC)/C(C#N)=C\\c1cccc2ccccc12", "values": [{"measurement": "growth inhibition", "setting": "[1]", "value": 53, "unit": "%"}, {"measurement": "growth inhibition", "setting": "[2]", "value": "90% (active)"}, {"measurement": "growth inhibition", "setting": "at 50.0 µM", "value": "89.2% (active)"}]}
{"smiles": "CN(C)N=Nc1ccc(N(C)C)cc1", "values": [{"measurement": "growth inhibition", "setting": "[1]", "value": 2, "unit": "%"}, {"measurement": "growth inhibition", "setting": "[2]", "value": 51, "unit": "%"}, {"measurement": "growth inhibition", "setting": "at 50.0 µM", "value": 20.9, "unit": "%"}]}
{"smiles": "COc1ccc(C(OCC2OC(n3cnc4c(=O)n(Cc5ccccc5[N+](=O)[O-])nnc43)C(O)C2O)(c2ccccc2)c2ccc(OC)cc2)cc1", "note": "(configuration not stated)", "values": [{"measurement": "growth inhibition", "setting": "[1]", "value": 0, "unit": "%"}, {"measurement": "growth inhibition", "setting": "[2]", "value": "97% (active)"}, {"measurement": "growth inhibition", "setting": "at 50.0 µM", "value": "91.6% (active)"}]}
{"smiles": "CCCC/C=C1\\CCC(CN2CCCC2)C1=O", "note": "(configuration not stated)", "values": [{"measurement": "growth inhibition", "setting": "[1]", "value": 18, "unit": "%"}, {"measurement": "growth inhibition", "setting": "[2]", "value": 51, "unit": "%"}, {"measurement": "growth inhibition", "setting": "at 50.0 µM", "value": "78.2% (active)"}]}
